A selection: hits, their analogues and other compounds. The true share with any hit is near 3.6%.
Calb biofilm kill: clotrimazole potentiators killing Candida biofilms, primary screen, with clotrimazole, Alamar Blue; hit rate 0.14% among 85,000; C. albicans biofilm + clotrimazole; inhibition, % at 6 µM;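 active = inhibition above 20%; inactive = inhibition below 20%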;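 also: preformed 24 hr biofilms exposed to compound for 48 hr; 0% = biofilm without compound and 100% = blank killed by clotrimazole plus chlorhexidine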
ERa SRC1 inh: ERα–SRC-1 coactivator interaction inhibitors, primary screen, biochemical, TR-FRET, ERα LBD, estradiol-bound; TR-FRET ER-alpha LBD / SRC-1 peptide; AID 629, 2007; hit rate 1.7% among 86,000; inhibition, % at 25.6 µM; Estrogen receptor (Homo sapiens), P03372; in the data active = inhibition above about 50%;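 also: 0% = receptor plus peptide control and 100% = peptide only without receptor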
Smad3 FoxH1 inh: Smad3/FoxH1 peptide binding inhibitors, primary screen, biochemical, TR-FRET; inhibition, % at 25 µM; TR-FRET Smad3/Dy647-FoxH1 peptide binding, europium anti-His; hit rate 0.29% among 88,000; AID 630, 2007; Mothers against decapentaplegic homolog 3 (Homo sapiens), P84022;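 active = compounds that reduce the energy-transfer binding signal between the protein and its labelled peptide by more than half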;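 also: 0% = Smad3 plus labelled peptide maximal FRET and 100% = peptide-only background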
ERb SRC1 inh: inhibitors of ERβ-SRC1 coactivator interaction, primary screen, biochemical, TR-FRET, ERβ LBD, SRC-1 peptide | Estrogen receptor beta (Homo sapiens), Q92731 | TR-FRET ER-beta LBD / SRC1-Cy5 peptide binding; receptor agonist-loaded with 1 µM estradiol | inhibition, % at 25.6 µM | hit rate 1.3% among 86,000 | AID 633, 2007;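 active = compounds whose percent inhibition of the receptor-coactivator binding signal exceeds about 50% in the single-dose screen, limit read from the data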;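 also: 0% = receptor plus peptide wells without compound and 100% = peptide-only wells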
Target sequence (Q92731 whole entry, looked up, the tested form may be a part): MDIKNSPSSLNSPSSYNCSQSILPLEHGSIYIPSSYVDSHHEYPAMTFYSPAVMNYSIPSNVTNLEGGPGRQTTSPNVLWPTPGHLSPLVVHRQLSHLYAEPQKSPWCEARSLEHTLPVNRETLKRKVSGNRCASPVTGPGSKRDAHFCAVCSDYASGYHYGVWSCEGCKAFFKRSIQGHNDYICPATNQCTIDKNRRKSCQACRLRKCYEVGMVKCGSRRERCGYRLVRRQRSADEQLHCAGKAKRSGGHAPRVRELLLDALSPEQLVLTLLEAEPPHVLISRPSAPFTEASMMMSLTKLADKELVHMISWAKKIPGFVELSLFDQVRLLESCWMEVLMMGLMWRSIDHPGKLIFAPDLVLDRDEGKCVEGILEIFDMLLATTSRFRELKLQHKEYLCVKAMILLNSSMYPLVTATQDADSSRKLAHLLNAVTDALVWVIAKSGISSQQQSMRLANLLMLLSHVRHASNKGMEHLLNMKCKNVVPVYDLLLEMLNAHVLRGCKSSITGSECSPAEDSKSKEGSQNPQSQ
ERa coact pot: enhancers of ERα–SRC-1 coactivator binding, primary screen, biochemical, TR-FRET, ERα LBD, low estradiol | Estrogen receptor (Homo sapiens), P03372 | coactivator binding (% of control), % at 25.6 µM | hit rate 1.3% among 86,000 | TR-FRET ERalpha-LBD/SRC-Cy5 coactivator binding, 2 h; 100 = basal binding, no effect; in the data active = activity above about 200%;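 also: binding measured in presence of low estradiol as agonist stimulus; 0% = peptide alone without receptor and 100% = receptor with peptide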
Active calls of the source: *; nt = not tested or not shown; [ ] = dose if it differs, or a comment.

SMILES | Calb biofilm kill | ERa SRC1 inh | Smad3 FoxH1 inh | ERb SRC1 inh | ERa coact pot
O=C1CN(C(=O)COC(=O)C23CC4CC(CC(O)(C4)C2)C3)c2ccccc2N1 | 9 | 0 | -2 | 5 | 103
O=C(Nc1ccc(-c2nc3ccccc3o2)cc1)c1cccnc1 | 4 | -3 | 10 | -6 | 101
O=C(O)C1CCCCC1C(=O)NCCCCc1ccccc1 (centres undefined) | 1 | 8 | 4 | -3 | 115
C=CCSC1=N/C(=C\C=C\c2ccco2)C(=O)S1 | 7 | 78* | -2 | 64* | 63
O=C(Nc1ccc(-c2nc3ncccc3o2)cc1)c1ccco1 | 6 | 34 | 11 | 36 | 83
CCCCn1c(SCC(N)=O)nc2c(sc3ccccc32)c1=O | 2 | 53*[fluorescence artefact?] | -22 | 24 | 263*
S=c1[nH]nc(-c2ccc3ccccc3n2)o1 | 6 | 0 | 14 | -2 | 471*[fluorescence artefact?]
COc1cc(-c2nc(-c3ccc(NC(=O)c4ccc(Br)o4)cc3)no2)cc(OC)c1OC | 2 | 72*[fluorescence artefact?] | -10 | 33 | 227*[fluorescence artefact?]
Cc1ccc2cc3cc(C(=O)NCCC(C)C)oc3nc2c1 | 5 | 26 | -8 | 26 | 120
NC(=O)C1(N2CCCCC2)CCN(C(=O)CSc2nc3ccccc3s2)CC1 | 8 | 8 | 4 | -2 | 127
Cc1ccc(S(=O)(=O)N2CCCN(c3nc4cc(C)ccc4cc3C#N)CC2)cc1 | 2 | 35 | 9 | 45 | 350*[fluorescence artefact?]
Cc1cc(C)cc(NC(=S)NCc2cccn2C)c1 | 4 | -4 | 11 | -1 | 93
O=c1c2ccccc2c2ccccc2c(=O)n1-c1cc2c3ccccc3ccc2c2ccccc12 | nt | nt | 86* | nt | nt
O=C(COC(=O)C1CCCN1C(=O)c1cccs1)c1ccccc1 (centres undefined) | 0 | -8 | -2 | -7 | 101
COc1ccc2nc3oc(C(=O)N4CCN(c5cccc(C(F)(F)F)c5)CC4)cc3cc2c1 | 5 | 66* | 0 | 37 | 118
CC(=O)OC1CC(C)(C)N(OC(=O)c2ccc(N)cc2)C(C)(C)C1 | 6 | 61* | 10 | 20 | 54
NCC(=O)Nc1ccccc1 | nt | nt | 2 | nt | nt
COc1cccc2cc(C(=O)Nc3cccc(C)n3)c(=O)oc12 | 8 | 35 | 4 | 25 | 253*
O=C(CN1CCN(S(=O)(=O)c2ccc(Cl)cc2)CC1)Nc1ccc2c(c1)OCCO2 | 10 | -3 | 4 | -8 | 120
O=C(COC(=O)C1CCCN1C(=O)c1cccs1)Nc1ccc2c(c1)OCO2 (centres undefined) | 7 | 52*[fluorescence artefact?] | -5 | 38 | 70
CCCNC(=O)C1CNc2ccccc2O1 (centres undefined) | 1 | -6 | -6 | -18 | 107
COc1ccc(C2c3sc(=O)[nH]c3SC3C4CCC(C4)C23)cc1OC (centres undefined) | 4 | 22 | 3 | 3 | 40
CS(=O)(=O)N(CC(=O)NCc1ccccn1)Cc1ccc(Cl)cc1 | 6 | -8 | -6 | -6 | 109
Cc1[nH]nc2c1C(c1ccccn1)N(c1ccc(Br)cc1)C2=O (centres undefined) | 6 | 77*[fluorescence artefact?] | 12 | -3 | 103
COc1cc(S(=O)(=O)Nc2c(C)cc(C)cc2C)ccc1Cl | 9 | -1 | 8 | 63*[fluorescence artefact?] | 91
SMILES | Calb biofilm kill | ERa SRC1 inh | Smad3 FoxH1 inh | ERb SRC1 inh | ERa coact pot
CCC(C)NC(=O)c1ccccc1NS(=O)(=O)c1ccc(OC)c(OC)c1 (centres undefined) | -3 | -7 | -3 | -12 | 94
O=C1CC(C(=O)Nc2ccc(C(=O)N3CCOCC3)cc2)C2(CCCCC2)O1 (centres undefined) | 3 | 56*[fluorescence artefact?] | 1 | -1 | 116
O=C(CCCCCn1c(SCc2ccncc2)nc2ccccc2c1=O)NCc1ccco1 | 6 | 57*[fluorescence artefact?] | 4 | 44 | 108
O=C(N1CCOCC1)N1CCN(c2ccccc2)CC1 | 6 | -9 | -2 | -12 | 104
COc1ccc(NC(=O)c2noc3c2CCC3)cc1 | 1 | 86*[fluorescence artefact?] | 4 | 90*[fluorescence artefact?] | 44
Cc1ccc(CN2CCSc3ccc(C(=O)N4CCN(c5ncccn5)CC4)cc32)cc1 | 10 | 25 | 4 | 30 | 378*[fluorescence artefact?]
COCCSc1ccccc1C(=O)Nc1cc(C)on1 | -3 | -36 | -6 | 96*[fluorescence artefact?] | 62
O=C(NCC(=O)N(Cc1cccs1)C(C(=O)NC1CCCCC1)c1ccco1)c1ccco1 (centres undefined) | 7 | -4 | 9 | -8 | 101
COC(=O)c1cc(OC)c(OC)cc1NC(=O)c1cc(C)on1 | 4 | 6 | -61 | 6 | 158
O=C(Cc1cccs1)Nc1ccc(S(=O)(=O)N2CCCCC2)cc1 | 1 | 96*[fluorescence artefact?] | -1 | 84* | 18
COc1ccccc1C(c1nnnn1CCc1ccccc1)N1CCCCCC1 (centres undefined) | 5 | -7 | 3 | -5 | 81
CCc1nc(SCc2ccc(F)cc2)[nH]c(=O)c1C#N | 3 | -10 | 9 | -1 | 108
O=C(NCC(=O)N(Cc1cccs1)C(C(=O)NC1CCCC1)c1ccncc1)c1ccco1 (centres undefined) | 3 | 99*[fluorescence artefact?] | 17 | 9 | 75
COC(=O)c1ccccc1NC(=O)c1cc2ncc(Br)cn2n1 | 0 | 27 | -73 | 33 | 579*[fluorescence artefact?]
O=C(CCN1C(=O)c2ccccc2C1=O)Nc1ccc(-c2nc3ccccc3o2)cc1 | 7 | 18 | -3 | 23 | 94
COc1cc2c(cc1OC)C(c1ccc(-c3cc(Cl)ccc3Cl)o1)=NCC2 | 5 | 47 | 1 | 36 | 253*[fluorescence artefact?]
CCC(C)(C)n1nnnc1CN1CCc2ccccc21 | 2 | -5 | 8 | -10 | 89
O=C1CCCC2=C1C1(O)C(=O)c3ccccc3C1(O)O2 (centres undefined) | 2 | 3 | 66* | -10 | 125
Cc1nc2ccccc2n2c(O)c(CC(=O)O)cc12 | 3 | 41 | 12 | 58*[fluorescence artefact?] | 55
Cc1ccccc1NC(=O)Cn1cnc2c1c(=O)n(C)c(=O)n2C | 6 | -9 | 4 | 62* | 97
COc1ccc2oc(C(=O)OCC(=O)c3ccc4c(c3)OCCO4)c(C)c2c1 | 2 | 7 | -2 | 0 | 229*
CCOC(=O)CC1=C(C(=O)OCC)C(c2ccc(OC)c(OC)c2)C(C#N)=C(N)O1 (centres undefined) | 5 | -2 | 5 | -1 | 119
O=C(c1ccc2c(c1)OCO2)N1CCc2ccccc2C1 | 7 | -1 | 4 | -11 | 117
CCc1cc2cc(C(=O)Nc3ccc(F)cc3)sc2s1 | 12 | 37 | -106 | 49 | 308*[fluorescence artefact?]
COc1cc(C2c3c(oc4ccc(Cl)cc4c3=O)C(=O)N2Cc2ccco2)cc(OC)c1OC (centres undefined) | 6 | 56* | 6 | 44 | 23
O=C1NC(c2ccc(Br)cc2)Nc2sc3c(c21)CCC3 (centres undefined) | 5 | 51* | 1 | 64* | 26
Cc1c(C(=O)Nc2ccc3c(c2)OCCO3)sc2nc(-c3ccccc3)cn12 | 5 | -24 | 8 | -23 | 100
CCOC(=O)C1C(=O)C(C(C)=O)C(=O)CC1CC(C)SCC (centres undefined) | 2 | 0 | -3 | -19 | 113
